According to PubChem BioAssay (NCI):
This is part of a sample that, as a whole, favours compounds with a hit. Of some 79,000 tested, about 15% had one in any assay. Cut-off read from the data, not from the text of the source: active = growth inhibition above about 70%; inactive = the rest.

Key:
[1] = NCI Yeast Anticancer Drug Screen. Data for the rad50 strain (AID 155);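 note: 0% = growth of vehicle-only cultures of the same strain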; details: S. cerevisiae rad50 strain growth inhibition; at 50.0 µM; hits give high values
How it was run: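 Inhibition values express reduced yeast growth in compound-treated cultures relative to vehicle-treated controls.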

[2] = NCI Yeast Anticancer Drug Screen. Data for the mec2-1 strain (AID 157); details: S. cerevisiae mec2-1 strain, at 50.0 µM, hits give high values
How it was run: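 Compounds were applied to mec2-1 yeast cells. Their growth was then compared with that of vehicle-treated cultures to give growth inhibition.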

[3] = NCI Yeast Anticancer Drug Screen. Data for the sgs1 mgt1 strain (AID 161);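 note: 0% = growth of cultures given vehicle only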; details: S. cerevisiae sgs1 mgt1 strain, at 50.0 µM, hits give high values
How it was run: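 Compounds are added to genetically altered yeast, and growth is compared with cultures given vehicle alone to give percent inhibition.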

[4] = NCI Yeast Anticancer Drug Screen. Data for the cln2 rad14 strain (AID 165);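 note: 0% = growth equal to vehicle treated cultures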; details: S. cerevisiae cln2 rad14 strain, at 50.0 µM, hits give high values
How it was run: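 Strain: cln2 rad14 yeast, altered in cell cycle control and DNA damage repair. Read-out: growth inhibition vs vehicle.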

[5] = NCI Yeast Anticancer Drug Screen. Data for the bub3 strain (AID 167); details: S. cerevisiae bub3 mutant strain, at 50.0 µM, hits give high values
How it was run: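 Steps: expose the mutant yeast strain to compound; grow alongside vehicle-treated cultures; measure growth; express inhibition against the vehicle cultures.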

[6] = NCI Yeast Anticancer Drug Screen. Data for the mlh1 rad18 strain (AID 175); details: S. cerevisiae mlh1 rad18 strain growth inhibition; at 50.0 µM; hits give high values
How it was run: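 A repair-deficient yeast strain is exposed to test compound, and growth is scored relative to vehicle-treated controls.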

Measured: growth inhibition

COc1ccc(OC)c(C#N)c1C#N (tested in a mixture with another compound)
inactive: [1] -25.1% | [2] 5.9% | [3] -0.15% | [4] -41.5% | [5] -3.35% | [6] -6.75%

Cc1ccccc1NS(=O)(=O)c1c(N)ncn1C
inactive: [1] -5.2% | [2] 3.55% | [3] -0.9% | [4] -29.3% | [5] -0.65% | [6] 5.25%

N#C/C(=C\c1ccc(Cl)cc1)c1nc2ccccc2c(=O)[nH]1
inactive: [1] 12.2% | [2] 17.9% | [3] -14.5% | [4] 5.7% | [5] 1.8% | [6] -53.2%

COC(=O)CCCC(Sc1ccccc1)C(=O)OC (stereo unspecified)
inactive: [1] 3.7% | [2] 0.6% | [3] 15.7% | [4] -7.4% | [5] 7.85% | [6] 6.75%

CCOC(=O)C(C(=O)/C=C\c1ccccc1)(C(c1ccccc1)c1ccccc1)C(c1ccccc1)c1ccccc1
inactive: [1] -9.7% | [2] 14.7% | [3] 5% | [4] -38.5% | [5] 2.9% | [6] 2.1%

O=C(O)c1cccc(/C=N/O)c1O
inactive: [1] -16.9% | [2] -3.25% | [3] -6.45% | [4] -10.5% | [5] 7.75% | [6] 8.55%

CSC(=O)/C=C1\SS/C(=C\C(=O)SC)S1
inactive: [1] -10% | [2] -10.4% | [3] -13.1% | [4] -5% | [5] -11.2% | [6] -16.1%

c1ccc(-c2nc3ccccc3nc2SCc2cccnc2)cc1
inactive: [1] 14.4% | [2] -18.1% | [3] -19.7% | [4] -18.2% | [5] -30.8% | [6] -9.8%

COc1cc(C(=O)N=Nc2c(O)[nH]c3ccc(Br)cc23)cc(OC)c1OC
inactive: [1] 3.55% | [2] -16.6% | [3] -7.1% | [4] -1.9% | [5] 2% | [6] -3.1%

O=C(Nc1ccccc1-c1ccccc1)c1ccccc1
inactive: [1] 1.15% | [2] -11.5% | [3] 20.1% | [4] 11.3% | [5] 45.4% | [6] 26.9%

C=C1CC2(C)C(=O)CCCC2OC1=O (stereo unspecified)
inactive: [1] 4.05% | [2] -0.85% | [3] 10.1% | [4] -14.9% | [5] 4.8% | [6] 4%

CC(SCc1ccccc1)C(NC(=O)c1ccccc1)C(=O)O (stereo unspecified)
inactive: [1] 4.95% | [2] 9.9% | [3] -8.3% | [4] -0.3% | [5] 10.1% | [6] 7.55%

CN(C)c1ccc(C2NC(c3ccccc3)c3c(ccc4ccccc34)O2)cc1 (stereo unspecified)
inactive: [1] 8.5% | [2] 2.45% | [3] -12.7% | [4] -22.8% | [5] 2.5% | [6] 0.95%

COc1ccc(CCNc2ncc([N+](=O)[O-])cc2N)cc1OC
inactive: [1] 5.15% | [2] -8.75% | [3] -10.8% | [4] -20.9% | [5] 6.25% | [6] 2.75%

Cc1nc(N)[nH]c(=O)c1N
inactive: [1] 13.9% | [2] 3.4% | [3] 8.25% | [4] 11.8% | [5] -7.8% | [6] 8.6%

Cc1nn(C(N)=S)c(C)c1N=Nc1ccc(O)cc1
inactive: [1] -5.2% | [2] -4.2% | [3] -4.9% | [4] -29.8% | [5] -11.2% | [6] 15.9%

COc1ccc2nc(C(C)(O)c3ccccc3)ccc2c1 (stereo unspecified)
inactive: [1] -1.6% | [2] -8.15% | [3] 6% | [4] -6.85% | [5] 2.65% | [6] -29.1%

O=C(CCBr)OCc1ccccc1
inactive: [1] -12.5% | [2] -7.45% | [3] 1.1% | [4] -20.8% | [5] -26.2% | [6] 25%

OC(CI)C1OCOC(CI)C1O (stereo unspecified)
inactive: [1] -11.7% | [2] 3.65% | [3] 10.7% | [4] -26.5% | [5] -3.75% | [6] 16.4%

CC(=O)c1ccc2cc(Cl)ccc2c1
inactive: [1] 30.2% | [2] 3.45% | [3] 3.5% | [4] -29.9% | [5] 0.35% | [6] 4.2%

CCOC(=O)C(N=Cc1ccc([N+](=O)[O-])cc1)C(O)c1ccc([N+](=O)[O-])cc1 (stereo unspecified)
inactive: [1] 9.55% | [2] 5.15% | [3] 1.8% | [4] 14.9% | [5] 2.2% | [6] 7.75%

CCc1cc2c(cc1COC(C)=O)C(C)(C)CCC2(C)C
inactive: [1] -10.8% | [2] -19.4% | [3] 5.5% | [4] -13.8% | [5] 4.3% | [6] -31.9%

O=C1OC(=O)C2CCC12 (stereo unspecified)
inactive: [1] 14% | [2] -9.5% | [3] 3.5% | [4] 2.5% | [5] 12.5% | [6] 17.6%

C/C(CC(=O)CCC(=O)Nc1cccc(C(F)(F)F)c1)=N\NC(=O)NN
inactive: [1] -25.8% | [2] -16.8% | [3] -26.4% | [4] 1.95% | [5] -13.9% | [6] -15.8%

COc1ccc2c(c1OC)C1NCCc3cc4c(cc3C1(OC)C2=O)OCO4 (stereo unspecified)
inactive: [1] 21.9% | [2] 2.35% | [3] 0.85% | [4] 0.5% | [5] 2% | [6] 8.55%

COc1cc(C(=O)OC2CC3CN(CCc4c[nH]c5ccccc45)CC3CC2OC)cc(OC)c1OC (stereo unspecified)
inactive: [1] 5.9% | [2] 3.25% | [3] 28.4% | [4] 32.9% | [5] 5.05% | [6] 45.7%

OCCN(CCO)CCCNc1ccnc2cc(Cl)ccc12
inactive: [1] -22.6% | [2] -2% | [3] -0.65% | [4] -39.9% | [5] -12.8% | [6] 5.2%

CCOc1ccccc1NC(=O)Nc1cccc2ccccc12
inactive: [1] -3.5% | [2] 3.75% | [3] 3.65% | [4] -22.3% | [5] -6.8% | [6] -15.4%

CC(=O)NCS(=O)(=O)O
inactive: [1] -25.3% | [2] -13.4% | [3] -0.9% | [4] -34% | [5] -12.3% | [6] -9.55%

CCCCNc1c(C(=O)N2CCCCC2)cnc2c1cnn2CC
inactive: [1] -3.15% | [2] 1.8% | [3] 26.2% | [4] -13.9% | [5] 46.8% | [6] 1.05%

COC12OCCN(C)C1=CC(=O)C1=NNC(C)C12 (stereo unspecified)
inactive: [1] -37% | [2] -1.6% | [3] -8% | [4] -27% | [5] -11.8% | [6] -36.5%

COc1ccc(NC(=S)NN=C(C)c2cccc(C(C)=NNC(=S)Nc3ccc(OC)cc3)n2)cc1
inactive: [1] -26.1% | [2] -23.1% | [3] 5.15% | [4] -15.7% | [5] -14.3% | [6] 1.95%

CC(=O)N1OCCc2ccccc21
inactive: [1] 8.2% | [2] -0.15% | [3] -6.65% | [4] -37.5% | [5] -5.5% | [6] -1.45%

CC1CN(C(c2ccccc2)c2ccccc2)CCN1CCO (stereo unspecified)
inactive: [1] -3.75% | [2] 20.6% | [3] 12.3% | [4] -65.2% | [5] 4.85% | [6] 25.4%

CC1CC(C)OC(c2ccco2)O1 (stereo unspecified)
inactive: [1] 2.4% | [2] -20.6% | [3] -11.9% | [4] -37.6% | [5] -15.1% | [6] 16.2%

CN1CCN(C(CO)Cc2ccccc2)CC1 (stereo unspecified)
inactive: [1] 3.85% | [2] -10.1% | [3] -9.5% | [4] -15.8% | [5] 8.8% | [6] -7.4%

C=CNC(=O)NC(=O)CSc1nnc(-c2ccccc2NC(=O)C(F)(F)F)c(=O)[nH]1
inactive: [1] 5.7% | [2] -4.95% | [3] -4% | [4] 14.9% | [5] 30.9% | [6] 5.4%

Cc1cccc2nc(-c3ccccc3)ccc12
inactive: [1] -3.5% | [2] -11.6% | [3] 1.55% | [4] 5.6% | [5] 4.95% | [6] 4%

Cc1[nH]c2ccccc2c1C(c1ccccc1O)c1c(C)[nH]c2ccccc12
inactive: [1] 20.6% | [2] 23.4% | [3] 14.2% | [4] 18.6% | [5] 13.2% | [6] 33.4%

CCCCCCCCCCCC(=O)Nc1ccc(C(C)C)cc1
inactive: [1] 4.75% | [2] -7.6% | [3] -13.3% | [4] 18.3% | [5] 21.2% | [6] -12.8%

N#Cc1ccc(-c2nc3ccc(Cl)cc3[nH]2)cc1
inactive: [1] -47.9% | [2] -31% | [3] -13.7% | [4] 6.7% | [5] -30.9% | [6] -21.9%
